Compound activity: PubChem, National Center for Advancing Translational Sciences (NCATS)
DT40 TDP1 CPT – qHTS for Inhibitors of human tyrosyl-DNA phosphodiesterase 1 (TDP1): qHTS in cells in presence of CPT. chicken DT40 Tdp1-/-;hTDP1 cells + 20 nM CPT, ATP luminescence, 48 h. Potency, µM (highest dose often 46.2 µM), without a hit: top-dose activity change, negative = growth inhibition, usual class: inhibitors. 12% of 420,000 active. AID 686979, 2013; note: potency is the fitted concentration of half-maximal effect; nearly all actives have a fitted effect of over 55% in size
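Cell growth measured by CellTiter-Glo luminescence after a minimum 48 h, 37 C compound exposure with 20 nM CPT in Tdp1-knockout DT40 cells stably expressing hTDP1, seeded 400/well; qHTS titration format.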
HT1080 IDH1KD tx – qHTS for induction of synthetic lethality in tumor cells producing 2HG: qHTS for the HT-1080-IDH1KD cell line; AID 686971, 2013; Potency, µM (titrated, usually from 46.1 µM), inactives show top-dose activity, negative = toxicity, hits mostly cytotoxic; 2% of 360,000 active; HT-1080 IDH1 knockdown viability, ATP luminescence, 48 h;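 note: potency is the fitted concentration of half-maximal effect; 0% = DMSO wells and -100% = cell-free medium wells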
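Luminescent ATP read-out (CellTiter-Glo, 10 min at room temperature) after 48 h compound exposure at 37 °C gave viability of IDH1-knockdown HT-1080 cells. Activity was normalised to DMSO and cell-free wells, then fitted as concentration-response curves.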
TDP1 cell noCPT – qHTS for Inhibitors of human tyrosyl-DNA phosphodiesterase 1 (TDP1): qHTS in cells in absence of CPT. DT40 Tdp1-/- hTDP1 cells, no CPT, ATP luminescence, 48 h. Potency, µM (doses to about 46.2 µM), inactives show top-dose activity change, negative = growth inhibition, most hits filed as inhibitors. 15% of 420,000 active; note: potency is the fitted concentration of half-maximal effect; nearly all actives have a fitted effect of over 55% in size
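Chicken DT40 Tdp1-/- cells complemented with human TDP1, screened without camptothecin (DMSO vehicle only), 400 cells/well. Compounds pin-transferred, cells incubated at 37 °C for at least 48 hr. Growth read as ATP-dependent luminescence (CellTiter-Glo, 30 min at RT).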
HT1080NT lethal – qHTS for induction of synthetic lethality in tumor cells producing 2HG: qHTS for the HT-1080-NT fibrosarcoma cell line | HT-1080-NT fibrosarcoma viability, CellTiter-Glo ATP luminescence, 48 h | Potency, µM (titrated, usually from 46.1 µM), inactives show top-dose activity, negative = less viability, hits mostly cytotoxic | 1.6% of 360,000 active | AID 686970, 2013;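 note: NT is the 2HG producing partner of a matched IDH1 knockdown line; potency is the fitted concentration of half-maximal effect; 0% = DMSO-treated cells and -100% = media-only wells without cells; nearly all actives have a fitted effect of over 55% in size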
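HT-1080-NT; 750 cells/well; 5% FBS RPMI; 48 h compound, 37 degrees C; CellTiter-Glo luminescence; curve fitting and curve-class assignment.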
12-LOX inh – Primary qHTS assay for inhibitors of human arachidonate 12S-lipoxygenase (ALOX12): Round 2. Potency, µM (titrated, usually from 108 µM), for inactives: at the highest dose activity change, negative = inhibition, most hits filed as inhibitors. 1.1% of 580,000 active. AID 1671190, 2021. purified 12hLO, xylenol orange hydroperoxide absorbance. Polyunsaturated fatty acid lipoxygenase ALOX12 (Homo sapiens), P18054; note: potency is the fitted concentration of half-maximal effect
Target sequence (P18054 whole entry, looked up): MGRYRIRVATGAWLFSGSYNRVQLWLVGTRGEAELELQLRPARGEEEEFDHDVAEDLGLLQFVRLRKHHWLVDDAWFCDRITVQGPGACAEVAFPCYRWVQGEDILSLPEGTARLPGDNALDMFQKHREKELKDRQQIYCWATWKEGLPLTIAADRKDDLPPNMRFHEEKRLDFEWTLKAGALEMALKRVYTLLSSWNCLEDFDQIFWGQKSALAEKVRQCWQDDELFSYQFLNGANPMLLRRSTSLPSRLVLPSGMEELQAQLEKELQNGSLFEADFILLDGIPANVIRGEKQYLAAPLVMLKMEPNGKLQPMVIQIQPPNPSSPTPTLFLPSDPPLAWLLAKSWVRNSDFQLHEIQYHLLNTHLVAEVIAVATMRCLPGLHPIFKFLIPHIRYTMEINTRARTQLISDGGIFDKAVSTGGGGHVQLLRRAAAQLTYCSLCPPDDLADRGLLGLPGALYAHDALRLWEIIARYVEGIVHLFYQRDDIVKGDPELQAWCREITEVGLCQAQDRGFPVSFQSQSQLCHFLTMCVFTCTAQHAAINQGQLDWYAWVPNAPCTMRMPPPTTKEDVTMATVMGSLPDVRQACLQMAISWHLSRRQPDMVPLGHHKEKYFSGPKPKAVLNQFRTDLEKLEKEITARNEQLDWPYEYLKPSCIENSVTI
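Purified human 12hLO at 150 nM in 25 mM Hepes, 0.01% Triton X-100, pH 7.0, preincubated 15 min at room temperature with compound. Reaction started with 40 uM arachidonic acid, 30 min at room temperature. Hydroperoxide measured by Fe-xylenol orange, 573/405 nm absorbance ratio.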
IL1B secr inh – qHTS for Inhibitors of Inflammasome Signaling: IL-1-beta AlphaLISA Primary Screen | THP-1 LPS/ATP IL-1B secretion, AlphaLISA, 16 h; active compounds read low | activity change, % at 57.5 µM | 4.7% of 360,000 active | AID 743279, 2014; in the data active = activity change below about -50%; inconclusive = mostly about -30% to -49%
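Secreted IL-1B measured by AlphaLISA bead assay after 16 h compound exposure of THP-1 cells; compounds (final up to 57.5 uM) added 1 h before LPS (250 ng/mL) and ATP (1.25 mM) stimulation; lower signal means less secretion.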
* = called active by the depositor; ? = inconclusive; / = no result shown; [ ] = remark or other dose. The entries come from a sample that favours hits as a whole. Unless noted, calls come from the whole dose curve; as a rule, active = well fitted curve in the direction sought with a large enough effect; inconclusive = small, poorly fitted or top-dose-only effect, or another doubt; inactive = no such curve, though single readings can be large; an effect the other way counts as inactive or inconclusive. Unless noted, % is set by controls: 0 for no effect and ±100 for the full control effect.

SMILES	DT40 TDP1 CPT	HT1080 IDH1KD tx	TDP1 cell noCPT	HT1080NT lethal	12-LOX inh	IL1B secr inh
COc1cc2c3c(c1OC)Oc1ccc(cc1)C[C@H]1c4c(cc(OC)c(OC)c4Oc4ccc(cc4)C[C@@H]3N(C)CC2)CCN1C	16.4µM*	-24.6%	18.4µM*	-16.6%	-23.2%	-3.4
COc1ccc(S(=O)(=O)Nc2ccccc2OC)cc1N=Nc1c(O)[nH]c(=S)[nH]c1=O	?	11.6µM*	?	14.6µM*	-30.8%	0.1
COc1cc2c(c(OC)c1OC)-c1ccc(O)cc1C(NC(C)=O)CC2 (stereo not drawn)	0.206µM*	?	0.184µM*	?	-1.0%	66.6
COc1cc2c3cc1Oc1c(OC)c(OC)cc4c1[C@@H](Cc1ccc(O)c(c1)Oc1ccc(cc1)C[C@@H]3N(C)CC2)N(C)CC4	?	/	-21.6%	/	/	/
COc1ccc(CN2CCC3(CC2)C(=O)Nc2ccccc23)cc1	/	/	/	/	1.6%[6.33 µM]	/
O=C(CSc1oc(-c2ccccc2)nc1S(=O)(=O)c1ccc(Cl)cc1)Nc1ccc(F)cc1	10.3µM*	/	?	/	?	/
COC1CCC(OC2CC(C3(C)CCC4(CC(O)C(C)C(C(C)/C=C(\C)C(=O)C(C)CC(C)C(=O)O)O4)O3)OC3(OC(C4OC(O)(CO)C(C)CC4C)CC3C)C2C)OC1C (stereo not drawn)	0.146µM*	3.66µM*	0.146µM*	13µM*	40.5%	-54.2*
Nc1cccc(-c2cn(C[C@H]3CC4CCN3C[C@@H]4C(=O)NC3CCCCC3)nn2)c1 (stereo partly drawn)	/	/	/	/	74.9%[176 µM]	/
COP(=O)(OC)C(Nc1ccccn1)c1ccccc1 (stereo not drawn)	-2.5%	14.5%	-0.3%	6.6%	-12.1%	13.4
O=C(CN1CC=C(c2ccccc2)CC1)NC(=O)NC1CCCCC1	-18.5%	-7.0%	?	0.1%	-6.9%	-5.8
Cc1noc(C(=O)Nc2sc3c(c2C#N)CCC3)c1Cl	?	-12.9%	?	-4.3%	?	31.8
O=c1[nH]c(=S)[nH]c(O)c1N=Nc1cccc(S(=O)(=O)N2CCOCC2)c1	-18.5%	1.6%	-14.9%	0.0%	39.8µM*	6.9
Clc1ccc(C2NCc3ccccc3-n3cccc32)cc1 (stereo not drawn)	/	/	/	/	-28.7%	/
COc1ccc2c(c1)C1(CCN(S(=O)(=O)c3ccc(C)cc3)C1)C(=O)N2C (stereo not drawn)	/	/	/	/	-10.4%	/
COc1ccc(-c2ccc3c(c2)CN(CC(C)C)Cc2cnnn2-3)cc1	16.4µM*	-5.7%	?	0.9%	-20.4%	?
CC(C)CCOP(=O)(c1ccc(N(C)C)cc1)C(O)c1ccccc1 (stereo not drawn)	?	1.9%	?	-10.2%	-14.0%	14.0
O=S(=O)(c1ccccc1)N1[C@H]2CC[C@@H]1c1cncnc1C2	/	/	/	/	23.7%	/
COC(=O)C1=C(c2ccc(OC(F)(F)F)cc2)C[C@@H]2CC[C@H]1N2C(=O)NC1CC1	20.6µM*	4.4%	14.6µM*	12.7%	17.9%	21.8
O=c1[nH]c(=S)[nH]c(O)c1N=Nc1ccc2c(c1)OCO2	?	-18.1%	-3.1%	-21.6%	?	14.7
CCn1c(=O)c(=O)[nH]c2cc(C(=O)N3C4CCC3CC4)ccc21	/	/	/	/	21.1%	/
CCCC[N+]12C3CC(C(CC)[C@H]1O)[C@@H]1C(O)C4(C[C@@H]12)c1ccccc1N(C)C34 (stereo partly drawn)	?	/	-10.5%[9.04 µM]	/	-0.5%	/
